Assay results: PubChem BioAssay
The source made the active and inactive calls. Unless noted, how the calls were made is not given here.

Legend:
[1] = kinase inhibitors against Plasmodium liver-stage infection, cell-based, known kinase inhibitor set, luminescence, hepatoma host viability (AID 624392); details: Plasmodium liver stage in hepatoma cells, luciferase luminescence, concentration not given here; liver cell % of control: measured here: host liver cell viability; parasite % of control: stronger effect = lower value;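 further: infected cells incubated roughly two days before readout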
[2] = modulators of glucocorticoid suppression of NF-kB, cell-based, luciferase, IL-1B stimulus, dexamethasone (AID 624486); details: NF-kB luciferase reporter, IL-1B + dexamethasone, luminescence; percent of negative control (+Dex): actives lie on both sides, concentration not given here; z-score: measured here: IL-1B alone, no Dex;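 on percent of negative control (+Dex): 100% = mean signal of vehicle control wells on the plate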
[3] = kinase inhibitors altering Pseudomonas killing of worms, whole organism (AID 651566);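 further: tested at 14 µM; sign flipped so higher z means a lower ratio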; details: C. elegans killed by P. aeruginosa, survival ratio
[4] = activators of macrophage pro-inflammatory response, cell-based, murine, luminescence (AID 652131); details: murine macrophage pro-inflammatory reporter, stronger effect = higher value
[5] = target: Cellular tumor antigen p53 (Homo sapiens) (UniProt P04637); assay: kinase inhibitors altering GFP-p53 stability in HPV16-positive cells, imaging, known kinase inhibitor set, EGFP/DsRed ratio (AID 1053116); details: stronger effect = higher value; EGFP object count: measured here: GFP-p53 positive objects count;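 further: cells exposed to compounds for 24 h at 37 °C before reading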
Cellular tumor antigen p53 (Homo sapiens), sequence (P04637 whole entry, looked up): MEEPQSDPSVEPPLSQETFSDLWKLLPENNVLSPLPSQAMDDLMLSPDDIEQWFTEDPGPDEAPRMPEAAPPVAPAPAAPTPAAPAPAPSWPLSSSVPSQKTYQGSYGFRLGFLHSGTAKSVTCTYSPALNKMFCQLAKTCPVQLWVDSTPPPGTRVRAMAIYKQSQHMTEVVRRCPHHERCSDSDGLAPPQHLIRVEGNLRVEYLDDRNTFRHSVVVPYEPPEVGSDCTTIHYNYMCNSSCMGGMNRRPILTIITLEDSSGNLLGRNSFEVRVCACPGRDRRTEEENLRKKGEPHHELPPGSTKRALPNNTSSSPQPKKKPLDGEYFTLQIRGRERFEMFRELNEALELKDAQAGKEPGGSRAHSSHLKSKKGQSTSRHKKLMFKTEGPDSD

[6] = IRF3 reporter activation in THP-1 macrophages, cell-based, PMA-stimulated THP-1, luminescence (AID 1053176); details: PMA-differentiated THP-1, IRF3 reporter luminescence; stronger effect = higher value
[7] = survival rescue of mitochondrial mutant cells in low glucose, primary screen, MELAS cybrids, Rieske KO mouse fibroblasts, CellTiter-Glo (AID 1508586;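 active means mean z-score across replicates of 1.96 or higher in either the MELAS or the Rieske mutant cell line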;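 further: z relative to plate mean and SD of compound and empty wells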)
[8] = MELAS cybrid survival, CellTiter-Glo 48 h, stronger effect = higher value
[9] = Rieske KO mouse fibroblast survival, CellTiter-Glo 72 h

| Compound | liver cell % of control [1] | parasite % of control [1] | percent of negative control (+Dex) [2] | z-score [2] | z-score [3] | z-score [4] | EGFP object count [5] | EGFP/DsRed ratio [5] | fraction signal [6] | z-score [7, 8] | z-score [7, 9] |
| --- | --- | --- | --- | --- | --- | --- | --- | --- | --- | --- | --- |
| CN1CCN(Cc2ccc(-c3cc4ncnc(Nc5ccc(OCc6cccc(F)c6)c(Cl)c5)c4s3)o2)CC1 | 69.8% | 97% (inactive) | 86.5% (inactive) | -0.395 | 0.455 (inactive) | -0.527 (inactive) | 11.5 | 0.213 (inactive) | 0.006 (inactive) | 0.235 (inactive) | -0.538 |
| Nc1nccc(C#Cc2cncnc2Nc2ccc(OCc3cccc(F)c3)c(Cl)c2)n1 | 107% | 81.2% (inactive) | 83.5% (inactive) | -0.655 | 0.82 (inactive) | -1.19 (inactive) | 313 | 1.99 (active) | -0.0105 (inactive) | -0.936 (inactive) | 0.011 |
| Cc1cc(-c2ccco2)cc(C)c1/C=C/c1cncc(-c2nn[nH]n2)c1 | 90.5% | 119% (inactive) | 94% (inactive) | 0.125 | 0.545 (inactive) | 4.88 (inactive) | 3.5 | 0.0973 (inactive) | -0.008 (inactive) | -1.12 (inactive) | -0.188 |
| CNC(=O)c1cncc(/C=C/c2c(Cl)cccc2Cl)c1 | 138% | 48.1% (inactive) | 92% (inactive) | 0.3 | 0.1 (inactive) | 0.203 (inactive) | 5.5 | 0.562 (inactive) | -0.0025 (inactive) | 0.726 (inactive) | 0.293 |
| O=C(O[C@H]1CN[C@H](C#Cc2cc3ncnc(Nc4ccc5c(cnn5Cc5ccccc5)c4)c3s2)C1)N1CCOCC1 | 118% | 137% (inactive) | 58% (inactive) | -2.13 | 1.08 (inactive) | -0.862 (inactive) | 3 | 0.0849 (inactive) | -0.0115 (inactive) | 0.875 (inactive) | -0.356 |
| CCn1c(-c2nonc2N)nc2cncc(C(=O)NCCNC)c21 | 80.5% | 190% (inactive) | 89% (inactive) | -0.865 | 0.43 (inactive) | -0.531 (inactive) | 7 | 0.122 (inactive) | -0.011 (inactive) | 3 (active) | 0.0886 |
| Cc1cc(O)cc(C)c1/C=C/c1cncc(-c2nn[nH]n2)c1 | 110% | 109% (inactive) | 106% (inactive) | -0.05 | 0.305 (inactive) | 3.53 (inactive) | 4.5 | 0.0667 (inactive) | -0.004 (inactive) | -0.295 (inactive) | -0.403 |
| Cc1ccc2[nH]c(O)c(N=Nc3ccc(S(N)(=O)=O)cc3)c2c1 | 164% | 128% (inactive) | 102% (inactive) | 0.885 | -0.295 (inactive) | -0.079 (inactive) | 5 | 0.439 (inactive) | -0.0055 (inactive) | -0.101 (inactive) | -0.00523 |
| Cc1ccc(NC(=O)CC2CC2)cc1-c1ccc(C(=O)NCC2CC2)cc1 | 75.5% | 149% (inactive) | 98.5% (inactive) | 0.735 | -1.18 (inactive) | 0.093 (inactive) | 6 | 0.154 (inactive) | -0.006 (inactive) | -0.893 (inactive) | -0.555 |
| Cc1ccc(C(=O)NC2CCCCC2)cc1-c1ccc(C(=O)NCC2CC2)cc1 | 103% | 134% (inactive) | 88.5% (inactive) | 0.05 | 1.71 (inactive) | 0.167 (inactive) | 5.5 | 0.116 (inactive) | -0.007 (inactive) | -0.861 (inactive) | 0.203 |
| CCS(=O)(=O)c1ccc(OC)c(Nc2nccc(N(C)c3ccc4c(C)[nH]nc4c3)n2)c1 | 95.1% | 145% (inactive) | 92% (inactive) | -0.36 | -0.175 (inactive) | 2.99 (inactive) | 2.5 | 0.0751 (inactive) | -0.01 (inactive) | 1.33 (inactive) | 0.00494 |
| NS(=O)(=O)c1ccc(N=Nc2c(=O)[nH]c3ccc4[nH]cccc4c23)cc1 | 108% | 91% (inactive) | 144% (active) | 1.98 | 1.48 (inactive) | -1.63 (inactive) | 1.5 | 0.0128 (inactive) | -0.0065 (inactive) | 2.43 (active) | 0.199 |
| CC1=C(C(=O)Nc2ccc3n[nH]c(C)c3c2)C(c2ccc(C(F)(F)F)cc2)CC(=O)N1 (stereo not drawn) | 99.2% | 202% (inactive) | 82.5% (inactive) | -1.14 | 0.355 (inactive) | -0.104 (inactive) | 2.5 | 0.0851 (inactive) | -0.006 (inactive) | -0.0625 (inactive) | -0.632 |
| COC(=O)c1sc(-n2cnc3cc(OC)c(OC)cc32)cc1OCc1ccccc1C(F)(F)F | 103% | 126% (inactive) | 86% (inactive) | 0.12 | 0.885 (inactive) | 0.445 (inactive) | 4.5 | 0.108 (inactive) | -0.003 (inactive) | -0.644 (inactive) | 0.293 |
| CCN1CCC(CC(=O)NC2NNC3NNC(c4cccc(F)c4F)CC32)CC1 (stereo not drawn) | 80.9% | 32.2% (inactive) | 118% (inactive) | -0.095 | -0.285 (inactive) | 0.818 (inactive) | 25.5 | 0.256 (inactive) | -0.004 (inactive) | -0.762 (inactive) | -0.436 |
| CCn1c(-c2nonc2N)nc2c(C#CC(C)(C)O)ncc(OC3CCNCC3)c21 | 78% | 13.9% (active) | 89% (inactive) | -0.435 | 0.17 (inactive) | 3.47 (inactive) | 10.5 | 0.266 (inactive) | 0.001 (inactive) | -0.105 (inactive) | -0.284 |
| Cc1nnc(-c2ccc(C)c(-c3ccc(C(=O)NCc4ccc(Cl)cc4)cc3)c2)o1 | 161% | 31.3% (inactive) | 106% (inactive) | 1.07 | 0.9 (inactive) | -0.451 (inactive) | 2 | 0.079 (inactive) | -0.0105 (inactive) | -0.978 (inactive) | -0.533 |
| CC1=C(C(=O)Nc2ccc3[nH]ncc3c2)C(c2ccc(F)cc2)NC(=O)N1 (stereo not drawn) | 105% | 158% (inactive) | 100% (inactive) | 0.22 | 0.64 (inactive) | -0.296 (inactive) | 3.5 | 0.352 (inactive) | 0.0035 (inactive) | 0.62 (inactive) | -0.219 |
| COc1ccc(CNC(=O)c2ccc(-c3cc(-c4nnc(C)o4)ccc3C)cc2)cc1 | 172% | 67.1% (inactive) | 102% (inactive) | 0.42 | 1.23 (inactive) | -0.363 (inactive) | 3 | 0.129 (inactive) | -0.008 (inactive) | -0.23 (inactive) | -0.248 |
| FC(F)(F)c1cccc(-c2nn3ncccc3c2-c2ccnc(Nc3ccc4c(c3)OCCO4)n2)c1 | 147% | 22.4% (inactive) | 90.5% (inactive) | 0.13 | -0.325 (inactive) | -0.458 (inactive) | 5.5 | 0.171 (inactive) | 0.007 (inactive) | -0.0141 (inactive) | -0.445 |
| COc1ccc(-c2nn3ncccc3c2-c2ccnc(Nc3ccc(F)c(F)c3)n2)cc1 | 177% | 16.9% (inactive) | 75.5% (inactive) | -0.785 | 1.61 (inactive) | -0.312 (inactive) | 4.5 | 0.039 (inactive) | 0.0025 (inactive) | 1.01 (inactive) | -0.0344 |
| CCn1c(-c2nonc2N)nc2c(C#CC(C)(C)O)nc(OC[C@H](N)c3ccccc3)cc21 | 91.7% | 78.3% (inactive) | 106% (inactive) | 1.86 | 0.015 (inactive) | -1.25 (inactive) | 7.5 | 0.207 (inactive) | -0.0025 (inactive) | -0.101 (inactive) | 0.135 |
| COc1cc(Nc2ncc3c(C)nc(-c4cccc(C(F)(F)F)c4)n3n2)cc(OC)c1OC | 91.6% | 120% (inactive) | 59.5% (inactive) | -3.31 | 0.325 (inactive) | -0.389 (inactive) | 11 | 0.172 (inactive) | 0.005 (inactive) | 1.04 (inactive) | 0.168 |
| CCn1c(-c2nonc2N)nc2c(N3CCCC3)nccc21 | 90.8% | 137% (inactive) | 80.5% (inactive) | -0.655 | -0.89 (inactive) | 1.27 (inactive) | 3 | 0.0699 (inactive) | -0.004 (inactive) | 0.113 (inactive) | -0.0304 |
| CS(=O)(=O)Nc1cccc(-c2ccc3c(NC(=O)C4CC4)n[nH]c3c2)c1 | 89.6% | 233% (inactive) | 96% (inactive) | 0.535 | 0.185 (inactive) | -0.214 (inactive) | 7 | 0.137 (inactive) | -0.0065 (inactive) | -0.446 (inactive) | -0.47 |
| CCn1c(-c2nonc2N)nc2cncc(C(=O)N3CCNCC3)c21 | 101% | 140% (inactive) | 111% (inactive) | 0.555 | -0.355 (inactive) | 0.864 (inactive) | 8 | 0.129 (inactive) | -0.005 (inactive) | -0.623 (inactive) | 0.0786 |
| CN1CCN(C(=O)c2ccc(NC(=O)Nc3ccc(N(C)c4ccnc(Nc5ccc(CS(C)(=O)=O)cc5)n4)cc3)cc2)CC1 | 86.4% | 77.1% (inactive) | 85.5% (inactive) | -0.585 | 0.175 (inactive) | 4.5 (inactive) | 2 | 0.13 (inactive) | -0.0115 (inactive) | 0.142 (inactive) | 0.134 |
| N#Cc1ccc2c(-c3ccnc(NC4CC4)n3)c(-c3ccc(F)cc3)nn2c1 | 122% | 87.3% (inactive) | 106% (inactive) | 0.525 | -0.52 (inactive) | 2.06 (inactive) | 0.5 | 0.00284 (inactive) | 0 (inactive) | -0.69 (inactive) | -0.125 |
